Rows were chosen to be rich in hits. Some 1.5% of all compounds tested hit in one or more screens of this group.
AI-2 QS modul: modulates the Vibrio harveyi AI-2 quorum sensing system | Vibrio harveyi JMH597 AI-2 luminescence/OD600 ratio, 9 h; active compounds read low; strain lacks LuxN and CqsS sensors; 0 = neutral-control median | activity change, % at 7.5 µM | actives 0.4% (n = 300,000); in the data active means activity change below about -75%, passing the limit was not always enough;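 further: luminescence divided by OD600 gain over 9 h not by final OD600 alone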
HGIII-sPLA2 inh: Blocks human group III sPLA2 activity; Q9NZ20; QFRET BODIPY PC-A2 liposome hydrolysis, fluorescence; inhibition, % at 12.2 µM; actives 0.56% (n = 370,000); AID 743126;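 active means inhibition above mean plus 3 SD of compounds lying within the high and low control bounds, cut at about 19% in these data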;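 further: 0% = median of test compound wells and 100% = no enzyme DMSO wells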
Target sequence (Q9NZ20 whole entry, looked up): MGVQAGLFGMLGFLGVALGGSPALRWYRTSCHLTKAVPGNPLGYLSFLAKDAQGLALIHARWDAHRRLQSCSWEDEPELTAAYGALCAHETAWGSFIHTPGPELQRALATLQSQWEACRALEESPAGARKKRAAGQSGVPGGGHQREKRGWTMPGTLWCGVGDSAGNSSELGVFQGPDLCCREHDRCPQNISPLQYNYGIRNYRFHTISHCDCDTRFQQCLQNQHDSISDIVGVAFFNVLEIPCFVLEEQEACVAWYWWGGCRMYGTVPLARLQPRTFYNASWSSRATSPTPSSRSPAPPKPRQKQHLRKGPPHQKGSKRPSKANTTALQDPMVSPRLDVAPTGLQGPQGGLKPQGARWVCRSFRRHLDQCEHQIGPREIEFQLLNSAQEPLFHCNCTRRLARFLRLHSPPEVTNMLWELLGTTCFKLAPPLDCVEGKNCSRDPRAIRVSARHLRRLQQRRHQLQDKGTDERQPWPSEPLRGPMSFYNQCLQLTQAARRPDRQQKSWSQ
ARNT TACC3 PPI: ARNT/TACC3 interaction disruption. AlphaScreen His-ARNT PAS-B/GST-TACC3 binding, luminescence; TACC3 fragment carries E629A point mutation. Q9Y6A5. inhibition, % at 9.99 µM. actives 0.66% (n = 390,000);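 active means mean inhibition of replicates at least 50% and at least half of replicates each reaching 50%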;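 further: 0% = complete ARNT plus TACC3 wells and 100% = ARNT alone without TACC3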
Rin1 Abl inh: inhibitors of human Rin1-Abl protein interaction. P00519+Q13671. TR-FRET Rin1/Abl binding, biochemical. inhibition, % at 7.35 µM. actives 0.4% (n = 360,000). AID 588664; in the data active means inhibition above about 5%, passing the limit was not always enough
Rin1 Abl conf: confirmation of inhibitors of human Rin1-Abl interaction; shares compounds with Rin1 Abl inh; TR-FRET Rin1-Abl binding, purified proteins; inhibition, % at 7.35 µM; actives 49% (n = 1,300); AID 602124
GFP quench: GFP fluorescence interference artifact | shares compounds with Rin1 Abl inh | inhibitors/quenchers counterscreen | inhibition, % at 6.75 µM | AID 602125 | actives 8.5% (n = 1,300);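 further: ABL1-eGFP fusion protein alone without its partner RIN1-SBP; 0% = protein with vehicle and 100% = wells lacking protein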
GFP quench DR: GFP fluorescence interference dose response; shares compounds with Rin1 Abl inh; GFP fluorescence interference/quenching counterscreen; IC50, µM; 230 tested, under 10 active; AID 602182; call rule not given here;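 further: ABL1-eGFP fusion protein alone without its RIN1 binding partner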
An asterisk follows results filed as active; . = no result given. Unless noted, no stated cut-off is given here; in the data, active means inhibition above about 6.5%; inactive means the rest.

SMILES	AI-2 QS modul	HGIII-sPLA2 inh	ARNT TACC3 PPI	Rin1 Abl inh	Rin1 Abl conf	GFP quench	others
CC1(c2nnc(-c3ccncc3)o2)CC(c2ccc([N+](=O)[O-])cc2)=NO1 (stereo not drawn)	20	7	-2	18*	21*	0
CCCCOC(=O)c1ccc(NC(=O)CN2C(=O)NC3(CCCCCC3)C2=O)cc1	.	-19	.	12*	10*	1
C[C@H](CO)N1C[C@H](C)[C@H](CN(C)CC2CCCCC2)Oc2ccc(NC(=O)Nc3cccc4ccccc34)cc2C1=O	.	.	-7	.	.	.
COc1ccc(OC)c(NC(=O)Cc2ccc(NC3=NC4CS(=O)(=O)CC4S3)cc2)c1 (stereo not drawn)	23	3	-2	22*	27*	-4	GFP quench DR=>67
O=C(NCCc1ccc(Cl)cc1)c1ccc(NC2=NC3CS(=O)(=O)CC3S2)cc1 (stereo not drawn)	11	13	-4	7.4*	8.1*	1
O=c1[nH]c(CSc2ccccn2)nc2c1oc1ccccc12	6	5	5	9.9*	-4	1
CC1CC(=O)c2cn3c(nc2C1)nc1ccccc13 (stereo not drawn)	.	2	22	1	.	.
CC(=O)Nc1ccc(CNc2nc(NCC3CC3)nc3ccsc23)cc1	.	-13	.	7.2*	5	-1
O=S(=O)(c1ccc(Cl)cc1)N1CCC2(CC1)OCCO2	17	2	-6	12*	0	-2
Cc1ccc(S(=O)(=O)/N=C2\C=C(Nc3cccc(C(=O)O)c3)C(=O)c3ccccc32)cc1	20	-4	.	1	.	.
O=C(C[C@@H]1CC[C@H]2[C@@H](COC[C@H](O)CN2CC2CCOCC2)O1)NCC1CC1	.	.	6	.	.	.
O=C(NC(=S)Nc1ccc(NC(=O)c2cccs2)cc1)c1ccco1	13	4	-6	0	.	.
COc1ccc(-n2c(NC(=O)c3ccco3)c(C#N)c3nc4ccccc4nc32)cc1	14	-16	4	19*	6	3
O=C(O)c1cc(N2N=C(C(F)(F)F)/C(=C/C=C/c3ccco3)C2=O)ccc1Cl	.	-9	-11	12*	4	26*
CSc1nc2sc3c(c2c(=O)[nH]1)CCC3	26	-1	-6	5.8*	-3	-1
COc1ccccc1N1CCN(S(=O)(=O)c2ccc([N+](=O)[O-])cc2)CC1	.	4	.	1	.	.
C[C@@H]1CN([C@H](C)CO)C(=O)c2cc(-c3ccc(F)cc3)cnc2O[C@H]1CN(C)C(=O)NC1CCCC1	.	.	-11	.	.	.
CN(C)c1cccc(CNC(=O)c2ccc3nc([C@@H]4O[C@H](CO)[C@H](O)[C@H](O)[C@H]4O)[nH]c3c2)c1	.	-2	.	14*	-1	-1
Cc1cccc(-n2[nH]c3c4c(ccc3c2=O)C(=O)c2ccccc2C4=O)c1	10	3	-4	-1	.	.
C[C@@H]1CCCCO[C@H](CN(C)C(=O)CCC(F)(F)F)[C@H](C)CN([C@@H](C)CO)C(=O)c2cc(NS(=O)(=O)c3ccccc3)ccc2O1	.	.	-6	.	.	.
O=C(C[C@H]1C=C[C@@H](NC(=O)Nc2cc(F)ccc2F)[C@H](CO)O1)Nc1ccc(-c2ccccc2)cc1	.	.	-8	.	.	.
COc1ccc(OC)c(/C=N/Nc2nncn2/N=C/c2cc(OC)ccc2OC)c1	17	1	3	2	.	.
CC1(C2CC2)NC(=O)N(CC(=O)Nc2ccc(SC(F)F)cc2)C1=O (stereo not drawn)	.	8	2	1	.	.
COc1ccc([Si](C)(C)[C@@H]2[C@@H](CC(=O)N3Cc4ccccc4C[C@H]3CO)O[C@]3(C(=O)N(Cc4ccc(I)cc4)c4ccccc43)[C@H]2C)cc1	.	.	16	.	.	.
COc1cccc(/C=C/C(=O)NCc2cn3cc(Cl)ccc3n2)c1	6	-3	15	5.2*	2	-1
SMILES	AI-2 QS modul	HGIII-sPLA2 inh	ARNT TACC3 PPI	Rin1 Abl inh	Rin1 Abl conf	GFP quench	others
O=C(Nc1ccc(Cl)cc1)Nc1ccc(Cl)c(Cl)c1	.	3	.	.	.	.
C[C@@H]1CN([C@@H](C)CO)C(=O)c2cc(C#Cc3ccccc3)cnc2O[C@H]1CN(C)CC1CCOCC1	.	.	2	.	.	.
CCOC(=O)C1CCCN(CC(O)COCc2ccc3c(c2)OCO3)C1 (stereo not drawn)	11	7	.	6.4*	-1	0
CCN1CCN(C(=O)C(NS(=O)(=O)c2ccc3nc(C)sc3c2)C(C)C)CC1 (stereo not drawn)	27	1	.	8.1*	1	0
CC=Cc1ccc2n(c1=O)C[C@@H]1[C@@H](CO)[C@H](C(=O)N3CCCCC3)N(Cc3ccccc3OC)[C@H]21 (mixture of isomers)	.	.	-31	.	.	.
COc1ccc(Nc2nc(-c3cccc([N+](=O)[O-])c3)nc3ccccc23)cc1	21	-1	-1	5.7*	-1	0
C[C@@H]1CN([C@H](C)CO)S(=O)(=O)c2ccc(-c3ccc(C#N)cc3)cc2O[C@@H]1CN(C)Cc1ccccn1	.	.	2	.	.	.
CCNS(=O)(=O)c1ccc(CCC(N)=O)cc1	15	0	-8	6	.	.
CSCCC(NC(=O)c1ccccc1Cl)C(=O)NNC(=O)c1ccccc1O (stereo not drawn)	10	10	-1	4	.	.
Oc1ccc(/C=N/Nc2ccnc3cc(Cl)ccc23)cc1O	5	14	14	11*	6	3
Cn1c(CCNC(=O)c2ccco2)nc2cc(NS(=O)(=O)c3ccc(Cl)cc3)ccc21	12	-8	0	5.7*	-3	1
CC(=O)c1ccc(NC(=O)C2(S(=O)(=O)c3ccccc3)CC2)cc1	40	5	2	10*	-2	-1
C=C1c2cccc(O)c2C(O)=C2C(=O)[C@]3(O)C(O)=C(C(N)=O)C(=O)[C@@H](N(C)C)[C@@H]3[C@@H](O)[C@H]12	-83*	0	61*	23*	17*	12*
CC[C@@H](NCCCn1ccc(NC(=O)OCc2ccccc2)nc1=O)c1ccccc1	.	1	.	8.4*	8.8*	-1
Cc1ccc(S(=O)(=O)C2(C(=O)NC3CCCCC3)CC2)cc1	4	5	0	16*	0	1
C/C=C/c1cnc2c(c1)C(=O)N([C@@H](C)CO)C[C@H](C)[C@H](CN(C)Cc1cccc(C(=O)O)c1)O2	.	.	0	.	.	.

Screening results from PubChem BioAssay.
